Among the data in PubChem BioAssay AID602139 (NMMLSC, 2011) are inhibition values, retold here.

The list shows a part of the results. Calls of active or inactive are those of the source. Rule as the data show it: active = inhibition above about 32%; inactive = the rest.

The test system of the assay is Botulinum neurotoxin type A light chain protease (Clostridium botulinum A str. ATCC 3502). As to the kind of experiment: BoNT/A light chain protease inhibitors, confirmation, biochemical, flow cytometry, cherry pick 1 (AID 602139). The following applies: multiplex microsphere protease assay, at 10 µM, hits give high values. In general terms: A flow cytometer gives signals particle by particle.
Regarding `COc1ccc(N(CC(=O)NCCSCc2cccc(Cl)c2)S(C)(=O)=O)cc1`, the inhibition (usually the drop in the measured response relative to a control, in per cent) was 1% (inactive).

In the case of `CCCSc1nc2sc3c(c2c(=O)n1-c1ccc(OC)cc1)CCN(C)C3`, the inhibition is 1.8% (inactive).

Take `CC1CCN(C(=O)c2ccc(S(=O)(=O)Cc3cc(F)ccc3F)c([N+](=O)[O-])c2)CC1`: the inhibition is 0.4% (inactive).

Turning to `Cc1cc(S(=O)(=O)NC2CCCC2)ccc1-n1cnnn1`, the inhibition was 0.3% (inactive).

`OC(c1ccc(Cl)cc1)C(CN1CCOCC1)c1ccccc1` (configuration not stated): the inhibition was 2.5% (inactive).

As to `CCOCCn1c(-c2ccccc2)nc2ccccc21`, the inhibition is -0.1% (inactive).

With `COc1ccc(C(=O)Nc2nc(-c3ccc(OC)cc3)c(-c3ccc([N+](=O)[O-])cc3)s2)cc1`, the inhibition was 15.9% (inactive).

On to `CC(C)Cc1nnc(NC(=O)CCC(=O)Nc2ccc3cn[nH]c3c2)s1`, for which the inhibition was -0.8% (inactive).

`COc1cc2cc(CN(CCN3CCCC3)C(=O)Nc3ccccc3Cl)c(=O)[nH]c2cc1OC`: the inhibition is -2.7% (inactive).

Take `CCN1CCN(C(C(=O)NC2CCCC2)c2cc3c(cc2[N+](=O)[O-])OCO3)CC1` (configuration not stated): the inhibition was -0.8% (inactive).

Regarding `COCCn1nnnc1C(c1cc2ccc(OC)cc2[nH]c1=O)N1CCc2ccccc2C1` (configuration not stated), the inhibition is 1.1% (inactive).

In the case of `COc1ccccc1-n1c(-c2cc(-c3ccco3)[nH]n2)n[nH]c1=S`, the inhibition is 1.5% (inactive).

With `COCc1cc(=O)[nH]c(SC)n1`, the inhibition is 0.2% (inactive).

Turning to `CC(=O)Nc1ccc(Oc2ccc3c(c2)C(=O)NC3=O)cc1`, the inhibition is 0.3% (inactive).

As to `CC1CCc2c(sc3nc4n(c(=O)c23)CCS4)C1` (configuration not stated), the inhibition is 0.4% (inactive).

Regarding `O=C(CN1CCCCCC1)Nc1c(Cl)cc(Cl)cc1Cl`, the inhibition is 0% (inactive).

In the case of `COc1ccc(NS(=O)(=O)c2cc(C(=O)Nc3ccccc3C(=O)O)ccc2C)cc1`, the inhibition was 0.6% (inactive).

Regarding `O=C(O)c1cc(S(=O)(=O)NC2CCCc3ccccc32)ccc1O` (configuration not stated), the inhibition was 0.7% (inactive).

Turning to `O=S(=O)(NC1CCCCC1N1CCC(O)CC1)c1ccc(Cl)cc1` (configuration not stated), the inhibition is -1% (inactive).

On to `Cc1c(NC(=O)c2cccnc2)c(=O)n(-c2ccccc2)n1C`, for which the inhibition was 0.8% (inactive).

Regarding `CN(C(=O)c1ccccn1)c1nnc(-c2ccccn2)s1`, the inhibition is -1.1% (inactive).

On to `CC(=O)c1cccc(NC(=O)N2CCCC2C(=O)NCCc2ccccc2)c1` (configuration not stated), for which the inhibition is 1.9% (inactive).
